High-throughput results: PubChem BioAssay, National Center for Advancing Translational Sciences (NCATS)
In the library only some 5.7% were active in any assay of this set; here they are far more common.
KDM4E inh: qHTS Assay for Inhibitors of Human Jumonji Domain Containing 2E (JMJD2E) | Potency, µM (highest dose often 57.1 µM), for inactives: at the highest dose activity change, negative = inhibition, usual class: inhibitors | 1.6% of 230,000 active | JMJD2E catalytic domain, FDH-coupled NADH fluorescence (FDH is formaldehyde dehydrogenase) | Lysine-specific demethylase 4E (Homo sapiens), B2RXH2; active = well fitted inhibition curve with a large enough effect, not every such curve was filed as active; inconclusive = small, poorly fitted or top-dose-only effect, or another doubt; inactive = no such curve, though single readings can be large or run the other way;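 note: potency is the fitted concentration of half-maximal effect; 0% = wells with enzyme and -100% = buffer wells without enzyme; nearly all actives have a fitted effect of over 50% in size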
Target sequence (B2RXH2 1-337 limits assumed): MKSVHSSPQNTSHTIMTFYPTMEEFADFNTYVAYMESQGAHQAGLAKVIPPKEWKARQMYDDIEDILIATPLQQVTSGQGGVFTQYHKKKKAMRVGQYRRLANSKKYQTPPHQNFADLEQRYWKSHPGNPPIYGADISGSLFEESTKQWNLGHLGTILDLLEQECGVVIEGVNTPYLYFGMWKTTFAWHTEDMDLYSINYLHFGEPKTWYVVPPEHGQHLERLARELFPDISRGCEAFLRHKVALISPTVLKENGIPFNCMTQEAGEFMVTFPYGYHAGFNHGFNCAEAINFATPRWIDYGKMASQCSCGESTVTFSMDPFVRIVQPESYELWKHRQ
BAZ2B block: qHTS Assay for Inhibitors of BAZ2B | 4.4% of 360,000 active | AlphaScreen BAZ2B-H3K14Ac peptide displacement | Potency, µM (series often up to 114 µM), for inactives: at the highest dose activity change, negative = inhibition, most hits filed as inhibitors | Bromodomain adjacent to zinc finger domain protein 2B (Homo sapiens), Q9UIF8; note: potency is the fitted concentration of half-maximal effect; % is set by controls: 0 for no effect and ±100 for the full control effect; nearly all actives have a fitted effect of over 60% in size
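AlphaScreen displacement: compounds (up to 110uM) incubated 30 min at room temperature with a preformed 50 nM BAZ2B/50 nM biotinylated H3K14Ac peptide complex in PBS pH 7.4 with Tween-20. Donor and acceptor beads at 10 ug/mL final added, 20 min light-protected before reading.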
PI5P4Ka inh: qHTS for Inhibitors of phosphatidylinositol 5-phosphate 4-kinase (PI5P4K); Phosphatidylinositol 5-phosphate 4-kinase type-2 alpha (Homo sapiens), P48426; PI5P4Kalpha enzyme, ADP-Glo luminescence, 60 min; active compounds read low; max response, %; 1.2% of 330,000 active; active = max response of -50% or lower; inconclusive = between -30% and -50%; inactive = -30% or higher; note: value at the top dose of about 77 µM; % is set by controls: 0 for no effect and ±100 for the full control effect
Target sequence (P48426 whole entry, looked up): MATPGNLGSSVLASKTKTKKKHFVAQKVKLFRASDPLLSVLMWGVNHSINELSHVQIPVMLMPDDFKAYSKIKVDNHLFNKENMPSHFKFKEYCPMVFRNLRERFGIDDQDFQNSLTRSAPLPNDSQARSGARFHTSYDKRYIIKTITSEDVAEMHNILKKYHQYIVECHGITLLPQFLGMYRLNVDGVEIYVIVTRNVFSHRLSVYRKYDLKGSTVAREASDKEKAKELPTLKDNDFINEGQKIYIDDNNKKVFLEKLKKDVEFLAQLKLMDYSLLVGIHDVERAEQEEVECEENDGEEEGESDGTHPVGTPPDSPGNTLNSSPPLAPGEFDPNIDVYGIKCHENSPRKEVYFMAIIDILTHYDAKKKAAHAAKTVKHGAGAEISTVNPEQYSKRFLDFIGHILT
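ADP-Glo luminescence end-point after a 60 min room-temperature kinase reaction. PI5P4Kalpha and substrate in HEPES pH 7.4 buffer with EGTA, 0.1% CHAPS and 5% DMSO; ATP at 5 microM final.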
L3MBTL1 block: qHTS Assay for the Inhibitors of L3MBTL1. Lethal(3)malignant brain tumor-like protein 1 (Homo sapiens), Q9Y468. AlphaScreen L3MBTL1–H3K9me1 peptide binding. Potency, µM (highest dose often 57.1 µM), inactives show at the top dose activity, negative = inhibition, usual class: inhibitors. 0.66% of 230,000 active. AID 485360, 2010; note: potency is the fitted concentration of half-maximal effect; % is set by controls: 0 for no effect and ±100 for the full control effect; nearly all actives have a fitted effect of over 60% in size
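L3MBTL1 (50 nM) pre-complexed 30 min with biotinylated H3(1-15)K9me1 peptide (75 nM), then compounds added for 30 min at room temperature; AlphaScreen streptavidin donor/nickel chelate acceptor beads (10 ug/mL final) read after 30 min dark incubation.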
JMJD2A Tudor inh: qHTS Assay for Inhibitors of JMJD2A-Tudor Domain. Lysine-specific demethylase 4A (Homo sapiens), O75164. AlphaScreen JMJD2A-Tudor / H3K4me3 peptide binding. Potency, µM (doses to about 114 µM), for the others: at the top dose activity change, negative = inhibition, hits mostly inhibitors. 4.4% of 390,000 active; note: potency is the fitted concentration of half-maximal effect; % is set by controls: 0 for no effect and ±100 for the full control effect; nearly all actives have a fitted effect of over 50% in size
HP1b chromo inh: HTS for Inhibitors of HP1-beta Chromodomain Interactions with Methylated Histone Tails; 0.56% of 390,000 active; AID 540317, 2011; Potency, µM (series often up to 114 µM), for the others: at the highest dose activity change, negative = inhibition, actives largely listed as inhibitors; AlphaScreen HP1-beta / biotin-H3K9me3 peptide binding; note: potency is the fitted concentration of half-maximal effect; nearly all actives have a fitted effect of over 70% in size
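Compound inhibition of the preformed complex between 50 nM HP1-beta and 50 nM biotinylated H3K9me3 peptide was read by AlphaScreen. Buffer was PBS pH 7.4 with 0.01% Tween-20. Incubations ran 30 min at room temperature, with 10 ug/mL donor/acceptor beads.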
Numbers without * were called inactive; ? = inconclusive; / = no result given; [ ] = remark or other dose. Unless noted, calls come from the whole dose curve; as a rule, active = well fitted inhibition curve with a large enough effect; inconclusive = small, poorly fitted or top-dose-only effect; inactive = no such curve, though single readings can be large or run the other way.

SMILES | KDM4E inh | BAZ2B block | PI5P4Ka inh | L3MBTL1 block | JMJD2A Tudor inh | HP1b chromo inh
CC(C)CCn1c(=O)c2sccc2n2c(CCCC(=O)NC3CCC(C)CC3)nnc12 (stereo unspecified) | / | -16% | / | / | -13% | -2%
CCN(CC)S(=O)(=O)c1nnc(NC(=O)COc2cccc(C)c2)s1 | / | ? | / | / | -28% | 18%
COc1ccc(C(=O)N2CCC(c3nc(-c4ccc(S(=O)(=O)N5CCCC5)cc4)no3)CC2)cc1 | / | -15% | / | / | -12% | 44%
COC(=O)c1cc(NC(=O)c2oc(=O)c3ccccc3c2-c2ccccc2)cc(C(=O)OC)c1 | / | / | / | / | -15% | 10%
CC(C)(C)c1ccccc1OCCCCN1CCCC1 | 1% | 0% | -1 | / | -6% | 33%
COc1ccc(Nc2nc(N)nc(CN3CCN(c4ccc(F)cc4)CC3)n2)cc1 | 0% | ? | 3 | ? | ? | 20%
O=C(O)c1ccc(COc2ccc3ccccc3c2/C=C2/NC(=O)N(Cc3ccc(F)cc3)C2=O)cc1 | ? | 28µM* | 5 | ? | 20µM* | ?
CC(C)CC(CSc1ccc(Br)cc1)N1CCN(CC(C)C)CCC1=O (stereo unspecified) | / | / | / | / | 39% | 76%
O=C(CSc1nccn1Cc1ccc(Cl)cc1)Nc1ccc2c(c1)OCCO2 | / | ? | / | / | 50µM* | -12%[57 µM]
CCc1ccc(NC2CC(=O)N(CCc3ccc(OC)c(OC)c3)C2=O)cc1 (stereo unspecified) | ? | -26% | -14 | -8% | ? | ?
CN(CCCCCNC(=O)/C=N/O)Cc1ccccc1 | 7% | -7% | / | 9% | / | /
Cc1ccc(NC(=O)c2ccc3c(c2)CCN3S(C)(=O)=O)cc1C | / | -4% | ? | -5% | 16µM* | -13%
Cc1c(C(=O)Nc2cccc(C(F)(F)F)c2)sc2nc3n(c(=O)c12)CCCC3 | / | -1% | / | / | -14% | 43%
O=[N+]([O-])c1ccc(O)c(/C=N/Nc2nn[nH]n2)c1 | 14µM* | 6.3µM* | -13 | 14µM* | 10µM* | 37%
O=C(O)c1cc(NN=C2c3ccccc3-c3ccccc32)ccc1Cl | / | ? | 1 | / | -33% | -6%[57 µM]
CC1=C(C(=O)Nc2cccnc2)C(c2ccccc2)n2nc(SCc3ccccc3Cl)nc2N1 (stereo unspecified) | / | 4% | / | / | -26% | 24%
Cc1ccc(C(=O)NCc2n[nH]c(=S)n2-c2ccccc2)cc1[N+](=O)[O-] | -4% | -23% | 0 | / | 14µM* | -2%
NC(N)=N/N=C/c1cc([N+](=O)[O-])ccc1O | 3% | -4% | -1 | -3% | -17% | 21%
COc1ccc(/C=N/n2cncn2)cc1COc1ccc(NC(C)=O)cc1 | 8% | 7% | -9 | 1%[11.4 µM] | 50µM* | -4%
C#CCOCCOCCOCCNc1nc(N2CCN(C(=O)[C@H](CCCN=C(N)N)n3cc(C(N)[C@@H](C)CC)nn3)CC2)nc(N2CCN(C(=O)[C@H](CCC(=O)O)n3cc([C@@H](N)CCCCN)nn3)CC2)n1 (stereo partly specified) | / | / | 24 | -2% | 89µM* | 17%
CCCOC(=O)c1c(NC(=O)C2c3ccccc3Oc3ccccc32)sc2c1CCC(C)C2 (stereo unspecified) | / | -24% | / | / | -13% | 25%
CCOC(=O)c1nn(-c2ccccc2C)c(=O)c2c(N)scc12 | ? | 79µM* | ? | 0% | 18µM* | -16%
CCOC(=O)c1cc(C#N)c(=S)[nH]c1C | -29% | -25% | -26 | 4% | 40µM* | 23%
COc1cc(Cl)c(C)cc1NC(=O)CSc1ncc(S(=O)(=O)c2ccc(C(C)(C)C)cc2)c(=O)[nH]1 | / | 25µM* | / | / | 89µM* | -21%
O=C1c2cccnc2C(Nc2ccccc2)N1Cc1ccco1 (stereo unspecified) | ? | 56µM* | / | / | 32µM* | 11%
SMILES | KDM4E inh | BAZ2B block | PI5P4Ka inh | L3MBTL1 block | JMJD2A Tudor inh | HP1b chromo inh
Oc1ccccc1/C=N/Nc1nn[nH]n1 | ? | 45µM* | -1 | -21% | 56µM* | 59%
CCn1c(O)c(C=NCc2ccccc2)sc1=S | 5% | ? | -1 | -24% | ? | 6%
COc1ccccc1-c1nc(S(=O)(=O)c2ccc(Cl)cc2)c(N2CCCCCC2)o1 | / | -24% | / | / | -27% | -9%
CCC(COC)Oc1cc(NCc2ccccc2)c2ncn(C(C)C)c2c1 (stereo unspecified) | / | 50µM* | 0 | ? | 50µM* | -25%
CN(C)Cc1c(O)ccc2ccccc12 | ? | -18% | -5 | -4% | 5%[11.4 µM] | 36%
CC(C)(C)c1ccc(OCCSc2nc(-c3cccs3)nc3cc(=O)[nH]n23)cc1 | / | -12% | / | / | -9% | 33%
Oc1ccc(/C=N/n2cc(-c3ccccc3)[nH]c2=S)cc1 | ? | / | -23 | -29% | 4µM* | -14%
O=S(=O)(c1ccc2oc(=S)[nH]c2c1)N1CCCCC1 | 2% | -1% | ? | 9% | -18% | 14%
Nc1ncnc2c1c(-c1ccc(Oc3ccccc3)cc1)cn2C1CCCC1 | ? | 40µM* | -24 | ? | 45µM* | ?
Cc1ccc(S(=O)(=O)c2cnc(SCC(=O)Nc3ccccc3C(F)(F)F)[nH]c2=O)cc1C | / | 1% | / | / | -12% | 46%
CCn1cc(C(=O)OCC(=O)Nc2cc(Cl)ccc2OC)c(=O)c2ccc(C)nc21 | / | -2% | / | / | -10% | 26%
Cc1ccc(/C=C2/C(=N)N3N=C(CC(=O)N4CCCC4)SC3=NC2=O)o1 | / | -23% | -5 | / | -7% | 5%[57 µM]
C#CCOCCOCCOCCNc1nc(N2CCN(C(=O)CCCCCCCCCCNC(=O)[C@H](CCCCN)n3cc(C)nn3)CC2)nc(N2CCN(C(=O)CCCCCCCCCCNC(=O)[C@H](CCCCN)n3cc(CCCC(=O)O)nn3)CC2)n1 | / | -31% | -54* | 8% | ? | 9%
O=[N+]([O-])c1ccc2c(c1Nc1ccccc1Cl)=NC1(CCCCC1)N=2 | 4% | -33% | 0 | ? | ? | 10%
CC1=NN(c2ccccc2)C(=O)/C1=C\C=C\c1ccccc1 | -13% | 4µM* | 17 | -8% | 10µM* | 10µM*
COc1ccc(NC(=S)NCCc2ccc(S(N)(=O)=O)cc2)c(OC)c1 | 0% | 2% | 6 | / | 5%[11.4 µM] | 26%
CCSc1nnc(NC(=O)c2nc3nc(C)cc(C)n3n2)s1 | -4% | -39% | -11 | / | 16µM* | 10%
COc1ccccc1C1C(C(=O)c2cc3ccccc3o2)=C(O)C(=O)N1CCN1CCOCC1 (stereo unspecified) | -20% | ? | 5 | / | 89µM* | 27%
Cn1cccc1/C=N/NC(=O)c1cccc(OC(F)(F)C(F)F)c1 | 5% | ? | -9 | -6% | 79µM* | ?
CNc1cccc2c1C(=O)c1ccccc1C2=O | -8% | 3.2µM* | -11 | 8.9µM* | 2.8µM* | 8.9µM*
